Assay results reported in PubChem BioAssay (Tox21).
Records with an inconclusive call do not appear. The source made the active and inactive calls. The call rests on the fitted dose curve; in most records, active means well fitted cell-killing curve with a large enough effect in the repeat runs; inconclusive means weak or mixed curves, or effect the other way; inactive means flat fitted curve, though single readings scatter.

Assay: qHTS assay to identify small molecule agonists of the constitutive androstane receptor (CAR) signaling pathway - cell viability counter screen (AID 1224836)
Conditions: HepG2-CYP2B6-hCAR viability, CellTiter-Fluor, 23 h, PK11195 added to every well; series mostly up to 92.4 µM; viability change, negative = cytotoxic: at the top concentration
Procedure, shortened: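 Multiplexed viability check: HepG2-CYP2B6-hCAR cells, 15-point compound dosing, 0.75 uM PK11195 final, 23 h at 37 C, CellTiter-Fluor fluorescence.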
Further: nearly all actives have a fitted effect of over 45% in size.
On the % scale 0 is the no-effect control and ±100 the full control effect.

SMILES | viability change, negative = cytotoxic
O=C(C1CCCCC1)N1CC(=O)N2CCCc3ccccc3C2C1 (stereo not given) | 0.416% [at 42.5 µM] (inactive)
Nc1cccc2c(=O)[nH][nH]c(=O)c12 | -6.8% (inactive)
CC(=O)Nc1ccccc1O | -0.0939% (inactive)
COc1ccnc2c1CCCCC2S(=O)c1nc2ccccc2[nH]1 (stereo not given) | 2.13% [at 42.5 µM] (inactive)
Oc1ccc(CCNCCCCCCNCCc2ccccc2)cc1O | -13.9% [at 42.5 µM] (inactive)
COc1ccc(C(=O)Nc2ccccc2)cc1[N+](=O)[O-] | -6.67% (inactive)
CCCCCCC/C=C/C=O | 1.45% (inactive)
COC(=O)Cc1cccc2ccccc12 | 8.05% (inactive)
CCCCOc1ccc(N)cc1 | 12.1% (inactive)
Nc1ccccc1Nc1ccccc1 | -19.1% (inactive)
CC(C)C/C=C(\C=O)c1ccccc1 | -3.94% (inactive)
COc1ccc(/C=C/c2cc(OC)cc(=O)o2)cc1 | -2.57% [at 42.5 µM] (inactive)
O=C1c2ccccc2C(=O)C1c1ccc2ccccc2n1 | -24.8% [at 42.5 µM] (inactive)
CCCCCCCCCC(C)C=O (stereo not given) | 4.89% (inactive)
C=C[Si](OCC)(OCC)OCC | 0.219% (inactive)
CC(C)CC(C)(C)C | 3.74% (inactive)
CC(C)(Cc1c[nH]c2ccccc12)NCC(O)COc1ccccc1C#N (stereo not given) | -14.5% [at 42.5 µM] (inactive)
O=Cc1ccc(Cl)c([N+](=O)[O-])c1 | -8.7% (inactive)
CCn1nc(Cc2ccccc2)cc1C1CCN(C[C@H]2C[C@H](N(C)[C@@H](C(=O)O)C(C)C)C[C@@H]2c2cccc(F)c2)CC1 | -24.8% (inactive)
Clc1cc(Cl)c2c(c1)N=C1CCCCCN1C2 | -20.2% [at 42.5 µM] (inactive)
COC(=O)/C=C/C(C)=C\C=C\C(C)=C\C=C\C=C(C)\C=C\C=C(C)\C=C\C(=O)O | 0.401% (inactive)
NC(=O)c1ccccc1C(N)=O | -16% (inactive)
O=C1c2ccccc2C(=O)c2c1ccc(O)c2O | -8.01% [at 42.5 µM] (inactive)
O=C(N[C@@H](Cc1ccccc1)[C@@H](O)C(=O)N1C[C@@H](O)[C@@H](O)C1)c1cc2cc(Cl)ccc2[nH]1 | 1.02% (inactive)
CC(C)(C)c1ccc(CCC=O)cc1 | 0.107% (inactive)
Sc1nc(S)nc(S)n1 | 5.43% [at 42.5 µM] (inactive)

Assay: qHTS assay to identify small molecule antagonists of the constitutive androstane receptor (CAR) signaling pathway - cell viability counter screen (AID 1224837)
Conditions: HepG2-CYP2B6-hCAR viability, CellTiter-Fluor, 23 h, co-treated with 50 nM CITCO; series mostly up to 92.4 µM; activity change, negative = cytotoxicity: at the top concentration
Procedure, shortened: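 Using CellTiter-Fluor, viability is scored in HepG2 cells stably carrying hCAR and a 2.2kb CYP2B6 reporter after 23 hr compound exposure across 15 concentrations, with CITCO present at 50 nM.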

SMILES | activity change, negative = cytotoxicity
O=C(C1CCCCC1)N1CC(=O)N2CCCc3ccccc3C2C1 (stereo not given) | 4.66% [at 42.5 µM] (inactive)
COc1ccnc2c1CCCCC2S(=O)c1nc2ccccc2[nH]1 (stereo not given) | 1.16% [at 42.5 µM] (inactive)
Oc1ccc(CCNCCCCCCNCCc2ccccc2)cc1O | -11.2% [at 42.5 µM] (inactive)
COc1ccc(C(=O)Nc2ccccc2)cc1[N+](=O)[O-] | -5.88% (inactive)
CCCCCCC/C=C/C=O | 10% (inactive)
COC(=O)Cc1cccc2ccccc12 | 0.498% (inactive)
CCCCOc1ccc(N)cc1 | 11.1% (inactive)
CCc1c(C)[nH]c2c1C(=O)C(CN1CCOCC1)CC2 (stereo not given) | -4.11% [at 42.5 µM] (inactive)
COC(=O)C(C)(C)C | -1.38% (inactive)
CC(C)C/C=C(\C=O)c1ccccc1 | -5.46% (inactive)
COc1ccc(/C=C/c2cc(OC)cc(=O)o2)cc1 | -6.19% [at 42.5 µM] (inactive)
O=C1c2ccccc2C(=O)C1c1ccc2ccccc2n1 | -22.3% [at 42.5 µM] (inactive)
CCCCCCCCCC(C)C=O (stereo not given) | 2.5% (inactive)
C=C[Si](OCC)(OCC)OCC | 4.24% (inactive)
CCCC1CCOC(C)S1 (stereo not given) | -0.682% (inactive)
CC(C)(Cc1c[nH]c2ccccc12)NCC(O)COc1ccccc1C#N (stereo not given) | -13% [at 42.5 µM] (inactive)
CC1=CC(=C(c2ccc(N)cc2)c2ccc(N)cc2)C=CC1=N | -13.7% [at 8.39 µM] (inactive)
Clc1cc(Cl)c2c(c1)N=C1CCCCCN1C2 | -17.7% [at 42.5 µM] (inactive)
COC(=O)/C=C/C(C)=C\C=C\C(C)=C\C=C\C=C(C)\C=C\C=C(C)\C=C\C(=O)O | 1.8% (inactive)
NC(=O)c1ccccc1C(N)=O | 3.68% (inactive)
O=C1c2ccccc2C(=O)c2c1ccc(O)c2O | -9.35% [at 42.5 µM] (inactive)
O=[N+]([O-])c1ccccc1CCO | -0.724% (inactive)
O=C(N[C@@H](Cc1ccccc1)[C@@H](O)C(=O)N1C[C@@H](O)[C@@H](O)C1)c1cc2cc(Cl)ccc2[nH]1 | -4.05% (inactive)
Sc1nc(S)nc(S)n1 | 4.21% [at 42.5 µM] (inactive)
